Kir21 inh: inhibitors of mouse Kir2.1 inward-rectifier potassium channel | P35561 | HEK293-Kir2.1, FluxOR thallium flux fluorescence; active compounds read low | B-score at 10 µM | 310,000 compounds, 0.85% hits;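 active = fluorescence ratio B-score at or below minus 3 SD of library scores, with starting-brightness B-score within 2 SD, cut at about -4.2 in these data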;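 note: channel flux triggered by added potassium and thallium sulfate stimulus; B-score of peak minus minimum fluorescence over baseline after thallium stimulus; more negative B-score means stronger Kir2.1 block with less thallium influx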
Target sequence (P35561 whole entry, looked up): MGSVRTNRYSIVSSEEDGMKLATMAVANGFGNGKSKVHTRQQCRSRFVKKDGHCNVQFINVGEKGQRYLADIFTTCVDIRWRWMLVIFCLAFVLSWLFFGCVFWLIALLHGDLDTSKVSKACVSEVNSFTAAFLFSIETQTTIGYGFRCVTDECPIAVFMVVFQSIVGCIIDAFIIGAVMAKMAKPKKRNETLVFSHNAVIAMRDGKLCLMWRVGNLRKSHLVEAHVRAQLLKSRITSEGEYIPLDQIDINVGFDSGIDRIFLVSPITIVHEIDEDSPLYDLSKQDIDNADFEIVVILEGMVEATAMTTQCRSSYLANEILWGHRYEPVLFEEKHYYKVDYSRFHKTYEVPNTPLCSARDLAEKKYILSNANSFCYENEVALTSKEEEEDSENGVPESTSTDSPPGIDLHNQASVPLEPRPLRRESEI
Rce1 inhib: yeast Ras-converting enzyme inhibition; calls only; Q03530; yeast membranes, quenched prenylated peptide cleavage fluorescence; 290,000 compounds, 0.27% hits;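 active = fall in fluorescence gain of 50% or more versus controls, with final raw signal at or below 3038400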
TMEM16A act: mouse TMEM16A channel activation, primary screen; Q8BHY3; HEK293 TMEM16A/YFP-H148Q/I152L, iodide quench fluorescence; active compounds read low; B-score at 10 µM; 340,000 compounds, 0.3% hits;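 active = fluorescence-ratio B-score plate-corrected deviation score at least 3 library SD below zero, with starting fluorescence score within 5 deviations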;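 note: channel opened by trigger with iodide after compound preincubation; score built on the fluorescence ratio of max minus min over baseline; more negative score means more quench and so TMEM16A activation or potentiation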
CHT allo act: allosteric activators of human choline transporter CHT; AID 488977; 310,000 compounds, 0.49% hits; B-score at 10 µM; Q9GZV3; CHT-expressing cells, membrane potential dye, choline EC20; active compounds read high; LV-AA mutant CHT in HEK293 cells;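 active = initial fluorescence not abnormally high and integrated response B-score, plate-corrected, over 3 SD above library mean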
CHT block: inhibits the human high affinity choline transporter; Q9GZV3; CHT-expressing cells, membrane potential dye, choline response; active compounds read low; 310,000 compounds, 0.86% hits; B-score at 10 µM; AID 488975;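 active = B-score over 3 SD under the library average, and starting fluorescence ratio not unusually high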;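 note: choline stimulus applied at its EC90 after an EC20 pre-addition; B-score computed on integrated fluorescence ratio after choline addition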
ANO1 block: blocks the mouse calcium-activated chloride channel TMEM16A. 310,000 compounds, 1.2% hits. HEK293 TMEM16A/YFP iodide influx fluorescence, ionomycin. normalized B-score (activity score, 25-100; higher = stronger inhibition) at 10 µM;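 active = ratio plate-corrected score three or more library SD toward inhibition, starting fluorescence score within five deviations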;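 note: score derived from kinetic fluorescence span divided by baseline fluorescence per well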
CHT inh conf: confirmation of human choline transporter CHT inhibitors; shares compounds with CHT block; CHT-expressing cells, choline membrane potential dye; LV-to-AA substituted CHT, HEK293 cells; CHT activity remaining % of control (active compounds read low), % at 10 µM; 2,400 compounds, 70% hits; AID 493221;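 active = choline transporter activity left, mean of duplicates at 10 µM, below buffer-only control mean minus 3 SD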;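 note: depolarization triggered by choline at its EC90 following an EC20 pre-addition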
HEK293 MPD ctr: counter-screen for CHT inhibitors: effect in parental HEK293 cells; shares compounds with CHT block; membrane potential dye, choline response; active = decrease or increase beyond buffer ±3SD; membrane potential ratio readout (active if shifted either direction beyond buffer ±3SD; no single direction) at 10 µM; 2,400 compounds, 4% hits; AID 493222;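 note: parental cells lack the transporter so any hit is non-specific; ratio is peak minus trough fluorescence over baseline after EC90 choline challenge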
Numbers stand for hits; – = inactive; · = no result given; + = active, no number. Rows were chosen to be rich in hits. Some 3.2% of all compounds tested hit in one or more screens of this group.

SMILES	Kir21 inh	Rce1 inhib	TMEM16A act	CHT allo act	CHT block	ANO1 block	CHT inh conf	HEK293 MPD ctr
COc1ccccc1CNC(=O)CN(C)S(=O)(=O)c1ccc2c(c1)n(C)c(=O)c(=O)n2C	–	–	–	–	–	–	·	·
Cc1ccc(Cn2nc(C)c(NC(=O)CSc3nc4c(c(C(F)(F)F)n3)CCc3ccccc3-4)c2C)cc1	–	–	–	–	–	–	·	·
Cc1sc(NC(=O)c2ccco2)nc1-c1ccccc1	–	–	–	–	-9.2	–	53%	–
Cc1sc2ncnc(N(C)Cc3ccco3)c2c1C	–	·	–	–	-5.1	–	–	–
CC(C)NC(=O)Cn1cc(C(=O)C(=O)N2CCOCC2)c2ccccc21	–	–	–	–	–	–	·	·
CC(=O)/C(=N/Nc1ccccc1)Sc1nnc(C(O)c2ccccc2)n1-c1ccccc1 (configuration not stated)	–	–	–	–	-5	–	–	–
CSc1ccccc1NC(=O)Cc1ccccc1	–	–	–	–	–	–	·	·
CC1CCN(CCc2nc3cc(NS(=O)(=O)c4ccccc4)ccc3n2C)CC1	–	–	–	–	-9.3	–	37%	–
Cc1ccc(C(=O)N/C(=C\C=C\c2ccccc2)C(=O)NCc2ccco2)cc1	–	–	–	–	-6.6	–	54%	–
Cc1nn2c(N3CCN(CCO)CC3)c3c(nc2c1-c1ccccc1)CCCC3	–	–	–	–	-9.05	–	31.2%	–
CCSc1nc(C(F)(F)F)cc(=O)n1-c1ccccc1	–	–	–	–	–	–	·	·
Cc1cc(C)nc(NS(=O)(=O)c2ccc(N3C(=O)c4ccccc4C3=O)cc2)n1	–	–	–	–	–	–	·	·
O=C1Nc2ccccc2C(=O)N2[C@H](c3ccccc3)[C@@H]3C(=O)N(Cc4ccccc4)C(=O)[C@@H]3[C@H]12	–	–	–	–	–	–	·	·
COC(=O)Nc1ccc(S(=O)(=O)NNC(=O)c2c(O)c3ccccc3n(C)c2=O)cc1	–	–	–	–	-5.77	–	43.3%	–
CN(/N=C/c1cc(Cl)cc(Cl)c1O)C(=S)NC(C)(C)C	–	–	–	–	-5.44	100	67.7%	–
CC(C)c1cc(C(=O)NNC(=S)NC2CCCCC2)cs1	–	–	–	–	-5.6	–	66%	–
COc1ccc(N(CC(=O)Nc2ccccc2C)S(=O)(=O)c2ccccc2[N+](=O)[O-])c(OC)c1	–	–	–	–	–	–	·	·
CCOC(=O)c1cc2c(=O)n3cccc(C)c3nc2n(Cc2ccco2)c1=NC(=O)c1ccccc1	–	–	–	–	–	–	·	·
CCN(CC)c1ccc(S(=O)(=O)N2CCOCC2)cc1NC(=O)CN1CCN(Cc2ccccc2)CC1	–	–	–	–	–	–	·	·
O=C(Nc1nnc(CCc2ccccc2)s1)c1cccc(F)c1	–	–	–	–	–	–	·	·
Cc1ccc(Nc2cc(C(=O)NCCCN3CCOCC3)c3ccccc3n2)cc1C	–	–	–	–	–	–	61.8%	–
OCCCNc1cc(-c2ccccc2)nc2cc(-c3ccc(F)cc3)nn12	–	–	–	–	–	–	·	·
O=C(CS(=O)(=O)Nc1ccc(F)cc1Cl)Nc1ccc(F)cc1Cl	–	–	–	–	-11	–	66%	–
O=c1cc(CSc2ccccc2)nc(-c2ccncc2)[nH]1	–	–	–	–	-6.5	–	–	–
O=C(CSc1nc2ncc(Cl)cc2[nH]1)NCC(=O)Nc1ccc(F)c(F)c1F	–	–	–	–	–	–	·	·
SMILES	Kir21 inh	Rce1 inhib	TMEM16A act	CHT allo act	CHT block	ANO1 block	CHT inh conf	HEK293 MPD ctr
CN1CCN(c2ccccc2NC(=O)c2ccc(-c3ccccc3)cc2)CC1	–	–	–	–	–	–	·	·
COc1ccccc1NC(=S)NCCN1CCOCC1	–	–	–	–	-8.3	–	–	–
Cc1ccc(C(=O)O)cc1NC(=S)NC(=O)c1ccc(COc2ccccc2)cc1	–	–	–	–	-6.5	25	48%	–
Cc1ccc(Oc2ccc(NC(=O)Cn3ccsc3=N)cc2)cc1	-4.5	–	–	–	-7.9	–	16%	–
CC(C)CCSc1cc(NCCO)c([N+](=O)[O-])c2nonc12	–	–	–	–	-5.8	–	–	–
CCOc1ncccc1C(=O)N1CCN(S(=O)(=O)c2ccc3c(c2)OCCO3)CC1	·	·	–	·	·	·	·	·
O=C1OCCC1Sc1nc2ccccc2n1-c1ccccc1 (configuration not stated)	–	–	–	–	-5.8	–	–	–
Cc1ccc(CN(C)C(=O)C2CCC(=O)N(CC3CCCCC3)C2)o1 (configuration not stated)	–	–	–	–	–	–	·	·
CC(=O)c1sc(N/N=C2\CC3CC2C(C)C3(C)C)nc1C (configuration not stated)	–	–	–	–	–	–	·	·
Cc1cccn2c(CNCC3OCCc4ccccc43)c(C(=O)N3CCCCC3)nc12 (configuration not stated)	–	–	–	–	-6.6	–	48%	-13
C=CC[C@H]1CC(Cc2ccccc2)=C[C@H](CC=C)N1	-6.5	–	–	–	-8.6	–	-13%	-17
Cc1cc(/C=N/NC(=O)C(=O)NCc2ccccn2)c(C)n1-c1ccccc1	–	–	–	–	-7	–	34%	–
O=C(CCl)N1CCN(S(=O)(=O)c2ccc3c(c2)CCC3)CC1	·	·	–	·	·	·	·	·
O=c1c2ccccc2nc(SCc2ccncc2)n1CC1CCCO1 (configuration not stated)	–	·	–	–	-4.96	–	38.1%	–
O=C(Nc1cccc2ccccc12)NC1CCCCC1O (configuration not stated)	–	–	–	–	–	–	·	·
CCc1cc2ccc(C)c(C)c2nc1SCC(=O)NNC(=O)c1ccco1	–	–	–	–	–	–	·	·
COc1cccc(CNC(=O)c2ccccc2SCC(=O)N2CCCC2)c1	–	–	–	–	–	–	·	·
CC(NC(=O)CCN1C(=O)c2ccccc2C1=O)c1ccc2c(c1)CCCC2 (configuration not stated)	-4.2	–	–	–	-5.4	–	–	–
C/C(=N/NC(=O)CNC(=O)c1cccs1)c1ccco1	–	–	–	–	–	–	·	·
Cc1nn2c(NCCOCCO)c3c(nc2c1-c1ccccc1)CCCC3	–	–	–	–	-5.24	–	31.4%	–

From PubChem
